Bioassay records: PubChem, several laboratories
An excerpt weighted towards active compounds, which were near 4.1% of everything screened.
Mdm2 MdmX PPI: disrupts the human Mdm2-MdmX interaction. O15151+Q00987. SaOS-2 split-luciferase Mdm2/MdmX complementation, luminescence. inhibition, % at 8 µM. actives 3% (n = 330,000);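 active = inhibition of at least 50% at 8 µM in the primary screen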
Target sequence (O15151 whole entry, looked up): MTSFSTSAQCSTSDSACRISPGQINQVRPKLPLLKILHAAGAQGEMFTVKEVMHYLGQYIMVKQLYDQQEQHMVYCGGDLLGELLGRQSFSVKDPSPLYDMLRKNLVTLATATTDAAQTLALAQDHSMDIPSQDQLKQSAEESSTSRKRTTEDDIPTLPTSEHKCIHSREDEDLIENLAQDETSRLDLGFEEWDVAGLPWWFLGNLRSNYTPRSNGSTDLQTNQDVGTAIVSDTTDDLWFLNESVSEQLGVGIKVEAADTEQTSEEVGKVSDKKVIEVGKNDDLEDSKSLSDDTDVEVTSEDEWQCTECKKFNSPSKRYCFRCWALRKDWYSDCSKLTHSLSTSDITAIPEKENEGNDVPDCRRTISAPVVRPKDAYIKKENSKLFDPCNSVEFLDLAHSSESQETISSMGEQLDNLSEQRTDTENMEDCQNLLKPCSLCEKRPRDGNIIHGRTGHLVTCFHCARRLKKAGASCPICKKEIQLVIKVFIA
Target sequence (Q00987 whole entry, looked up): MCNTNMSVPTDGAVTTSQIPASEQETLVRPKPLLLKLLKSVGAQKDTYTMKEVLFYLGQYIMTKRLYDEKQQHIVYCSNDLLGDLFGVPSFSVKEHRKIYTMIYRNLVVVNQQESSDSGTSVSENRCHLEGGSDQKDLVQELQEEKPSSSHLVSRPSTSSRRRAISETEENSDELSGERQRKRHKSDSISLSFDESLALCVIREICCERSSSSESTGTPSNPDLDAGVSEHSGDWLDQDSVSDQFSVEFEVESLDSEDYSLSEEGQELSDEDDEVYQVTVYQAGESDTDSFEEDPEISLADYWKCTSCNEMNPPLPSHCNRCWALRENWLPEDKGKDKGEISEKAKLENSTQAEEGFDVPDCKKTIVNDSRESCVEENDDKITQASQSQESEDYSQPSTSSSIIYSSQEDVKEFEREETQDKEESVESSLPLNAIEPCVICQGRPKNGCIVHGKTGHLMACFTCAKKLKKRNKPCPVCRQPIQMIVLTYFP
aSyn UTR inh: 5' untranslated region of α-synuclein, MLPCN primary screen. alpha-synuclein 5'UTR reporter, inhibitor activity. inhibition, % (tested at 7.5 µM). actives 0.82% (n = 300,000). AID 1813; in the data active = inhibition above about 60%; inconclusive = no clear call, values can overlap the other calls;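 note: H4 neuroglioblastoma cells stably carrying SNCA 5'UTR luciferase fusion; 0% = DMSO wells and 100% = positive control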
Bfl-1 A1 inh: inhibitors of the anti-apoptotic protein A1, read as caspase activation. MEF A1-2A-BIM cells, Caspase-Glo 3/7 luminescence, 3 h; percent of clofoctol response, vehicle zero. caspase activation, % (test concentration not listed). actives 0.066% (n = 330,000);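 active = over half of replicate activation scores above 10%, or exactly half above 10 with the replicate mean above 10; inconclusive = replicate mean below 10 yet half the replicates above 10; inactive = over half of replicates below 10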
CSC inhib: blocks cancer stem cells; cancer stem cell-like cells viability, luminescence; inhibition, % at 7.5 µM; actives 1.1% (n = 300,000); AID 2717; in the data active = inhibition above about 75%; inconclusive = no clear call, values can overlap the other calls; tested in HMLE shEcad cells
Beta cell apopt: blocks beta cell apoptosis; INS-1E cytokine-induced death, ATP luminescence, 48 h; percent of positive-control rescue, neutral wells zero; protection from apoptosis, % (no concentration beside the values); actives 0.8% (n = 300,000); AID 435005;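 active = Every replicate reaches about 75%, or at least half do and their mean reaches it too, limit read from the data; inconclusive = At least half of replicates reach the limit but their mean does not; inactive = Under half of replicates reach the limit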;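 note: 0% = cytokine-treated negative control wells and 100% = positive control rescue; higher means more ATP so stronger rescue from cytokine killing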
Mdm2-MdmX conf: human Mdm2/MdmX binding inhibition, confirmed. inhibition, % at 8 µM. luminescent assay. AID 489028. shares compounds with Mdm2 MdmX PPI. actives 55% (n = 10,000); in the data active = inhibition above about 40%
Full FLuc ctr: inhibits full-length luciferase, flagging false Mdm2/MdmX hits; shares compounds with Mdm2 MdmX PPI; SaOS-2 full-length luciferase counterscreen, luminescence; inhibition, % at 8 µM; actives 77% (n = 6,200); AID 504607;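 active = mean inhibition at 8 µM reaching about 37%, which flags the compound as non-specific, limit read from the data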;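 note: p53-null SaOS-2 cells with luciferase driven by a doxycycline-inducible promoter; compound on cells about two nights before reading with doxycycline added after day one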
* marks the source's active call; other numbers are inactive results; ? = inconclusive; . = not tested or not shown.

SMILES	Mdm2 MdmX PPI	aSyn UTR inh	Bfl-1 A1 inh	CSC inhib	Beta cell apopt	Mdm2-MdmX conf	Full FLuc ctr
Cc1cc(C)c(C)c(S(=O)(=O)N2CCC(C(=O)NNC(=O)c3ccccc3O)CC2)c1C	67*	24	1	-8	37	66*	45*
COCc1nc2oc3ccccc3c(=O)c2cc1C(=O)OC	-41	-89	-5	-5	0	.	.
COCC(=O)Nc1cc(C)c2c(=O)oc3ccccc3c2n1	-3	-48	1	-2	.	.	.
CC(C)(C)OC(=O)C[C@@H]1C/C=C\C[C@@H](CC(=O)N(CCO)Cc2ccccc2)C(=O)NC[C@@H](c2ccccc2)OC1=O	0	.	-1	.	2	.	.
COC(=O)C1=C(C)NC(C)=C(C(=O)OC)C1C(=O)OCC(=O)N1CCCCC1C (stereo not given)	5	.	.	.	.	.	.
Cc1nn(-c2ccccc2)c(Cl)c1C(=O)N1CCN(c2ncnc3c2cnn3-c2ccccc2)CC1	97*	40	-1	55	43	88*	58*
COc1ccc2nc(NC(=O)CSc3nc(SC)ns3)sc2c1	19	-110	0	5	-6	.	.
CC[N+](C)(CC)CCOC(=O)C(O)(c1ccccc1)C1CCCCC1 (stereo not given)	20	1	0	-2	1	.	.
COc1ccc(CCn2c(C)cc(C(=O)CCl)c2C)cc1OC	74*	6	1	47	0	27	.
O=C(NCCCc1ccccc1)c1cccc(Br)c1	11	-24	0	8	1	.	.
Oc1c(Br)cc(/C=N/n2c(-c3ccccc3)n[nH]c2=S)c(O)c1Br	.	8	1	2	2	.	.
Cc1cccc(N2CCN(C(=O)c3cn(C)c(=O)c4c3c3ccccc3n4C)CC2)c1C	59*	-7	0	60	-16	45*	64*
Cc1ccc(NC(=O)C2CCN(S(=O)(=O)c3ccc4c(c3)NC(=O)C(C)S4)CC2)cc1Cl (stereo not given)	61*	28	0	32	107*	9	.
COc1ccc(C(=O)Nc2cc(C)c3c(=O)oc4ccccc4c3n2)cc1	74*	-17	0	-20	8	25	.
COc1ccc(-n2c(=O)[nH]c3cc(C(=O)NCCc4ccccc4)ccc3c2=O)cc1OC	-10	5	0	6	0	.	.
CNC(=O)c1c(O)c2cccc3c2n(c1=O)CCC3	75*	-13	2	.	.	84*	47*
Cc1ccccc1NC(=O)Nc1nnc(Cc2ccc([N+](=O)[O-])cc2)s1	67*	41	0	.	6	10	.
O=C(CN1C(=O)CCC1=O)c1ccc(-c2ccccc2)cc1	-13	-82	0	-7	1	.	.
O=S(=O)(c1ccc(-c2ccccc2)cc1)N1CCCCC1	37	5	-1	-4	-3	.	.
Cc1cccn2c(=O)c(C=NCCO)c(Nc3ccc(Cl)cc3)nc12	53*	-17	0	14	-5	-4	.
COc1ccc(NC(=O)/C(C#N)=C\c2cc(C)n(-c3ccc4c(c3)OCO4)c2C)cc1	58*	-107	1	48	21	55*	75*
O=C(CCCCC(=O)Nc1ccc(F)cc1)Nc1ccc(F)cc1	-3	4	0	4	4	.	.
Cc1c(N=C2N=C(NC(=O)c3ccc(F)cc3)c3ccccc32)c(=O)n(-c2ccccc2)n1C	81*	-5	0	14	-1	7	.
CNc1nc(-c2ccc3c(c2)CCN3C(=O)CC(C)(C)C)c(C)s1	-16	-118	1	46	-2	.	.
C=C1/C=C(\C)[C@](C)(O)C[C@H](O)CC(=O)[C@H](O)[C@@H](O)[C@H](C)C[C@H](C)OC(=O)/C(C)=C/CC/C=C/[C@@H]2O[C@H]2C[C@H](C)C1	97*	.	15*	.	92*	-28	.
SMILES	Mdm2 MdmX PPI	aSyn UTR inh	Bfl-1 A1 inh	CSC inhib	Beta cell apopt	Mdm2-MdmX conf	Full FLuc ctr
N#C/C(=C\Nc1ccc2cn[nH]c2c1)c1nc(-c2ccc(Cl)cc2)cs1	50*	3	-1	33	64	14	.
CCC(=O)Nc1ccc(SC#N)cc1C	34	6	0	24	-26	.	.
CCN(Cc1ccccc1)C(=O)CS(=O)(=O)c1ccccc1	9	-13	-1	-1	-6	.	.
COc1ccc(S(=O)(=O)N2CCOCC2)cc1NC(=O)CCNC(=O)c1ccc(Cl)cc1	-12	.	.	.	.	.	.
O=C(Nc1cccc([N+](=O)[O-])c1)c1ccc2ccccc2c1O	77*	-128	-8	-1	-5	12	.
COc1ccc([C@H]2/C=C\CN(C(=O)C3CC3)[C@@H](C)C(=O)N2Cc2ccc(F)cc2)cc1	7	8	1	-8	-4	.	.
COc1ccc(CCNC(=S)Nc2cccc3ccccc23)cc1	64*	-29	0	15	9	33	.
Cc1ccc(N(C)S(=O)(=O)c2ccc(-c3cc(C)no3)s2)cc1	54*	-38	1	-20	-2	55*	59*
Cc1cc2oc(=O)cc(CN3CCCCC3C)c2cc1Cl (stereo not given)	8	34	0	-11	-2	.	.
CCCCn1c(=O)[nH]c(=O)c2c1nc(Cn1ncc(Cl)c(Cl)c1=O)n2CCC	100*	-106	6.8*	-2	4	93*	52*
O=C(COC(=O)C12CC3CC(CC(C3)C1)C2)Nc1nc2c(F)c(F)c(F)cc2s1	58*	-10	0	.	.	14	.
CN(C)c1ccc(C(=O)OCC(=O)Nc2ccc(S(N)(=O)=O)cc2)cc1	53*	1	-1	-10	3	-12	.
CC12CCC(=O)N1C(C(=O)Nc1nnc(SCc3ccccc3F)s1)CS2 (stereo not given)	16	-10	0	-15	0	.	.
CC(Sc1nc(-c2ccco2)nc2c1c(=O)n(C)c(=O)n2C)C(=O)O (stereo not given)	12	9	0	-17	-3	.	.
O=C(Nc1ccccc1)Nc1ccc(C(=O)N2CCCC2)cc1	-82	3	-9	51	56	.	.
CN(Cc1ccc(Cl)s1)C(=O)CCl	54*	-23	0	5	-8	41*	52*
CN(CC(=O)Nc1cccc(F)c1)CC(=O)Nc1ccccc1Oc1ccccc1	14	-2	1	-8	1	.	.
CCc1ccc(NC(=O)CSc2nc3ccccc3c(=O)n2CCCN2CCC(C)CC2)cc1	86*	-43	0	23	9	49*	36*
CCOC(=O)c1nc(NNC(=O)c2ccc([N+](=O)[O-])cc2)sc1C	58*	62*	1	65	103*	46*	27
Cc1cccc(N2CCN(C(=O)c3cc(S(=O)(=O)N4CCCC4)cn3C)CC2)c1C	55*	35	0	50	0	58*	49*
